D1 antag: human D1 dopamine receptor antagonism; hit rate 3.2% among 360,000; AID 504652; activity change, negative = inhibition, % at 10 µM; HEK293 TREx D1 cells, calcium flux, dopamine EC80; active compounds read low; in the data active = activity change below about -30%
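Kinetic fluorescence of a calcium dye serves as the read-out. D1-expressing Hek293 Trex cells, induced overnight at 30 C, are exposed to compound for 180 s before an EC80 dopamine addition, then read 180 s further.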
D1 potentiator: potentiators of human D1 dopamine receptor | P21728 | HEK293 TREx D1 cells, calcium flux, dopamine EC20 potentiation | potentiation, % at 10 µM | hit rate 0.036% among 360,000 | AID 504651; in the data active = potentiation above about 30%
TRHR enhancer: TRH receptor (human) allosteric enhancement | AID 493056 | TRHR cells, fluo-8 calcium fluorescence, EC20 TRH enhancement | hit rate 0.66% among 360,000 | P34981 | enhancement, % at 2 µM; in the data active = enhancement above about 30%
Target sequence (P34981 whole entry, looked up): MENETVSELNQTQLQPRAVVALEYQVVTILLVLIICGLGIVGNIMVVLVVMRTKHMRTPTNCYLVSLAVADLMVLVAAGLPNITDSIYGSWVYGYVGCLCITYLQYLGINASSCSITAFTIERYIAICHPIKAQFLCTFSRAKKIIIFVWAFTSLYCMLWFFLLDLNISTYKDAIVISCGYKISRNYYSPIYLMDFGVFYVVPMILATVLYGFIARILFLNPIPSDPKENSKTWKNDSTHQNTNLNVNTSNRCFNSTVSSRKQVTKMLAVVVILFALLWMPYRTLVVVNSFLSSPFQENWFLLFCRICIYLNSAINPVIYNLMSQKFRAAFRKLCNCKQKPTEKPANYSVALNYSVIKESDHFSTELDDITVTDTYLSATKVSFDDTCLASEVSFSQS
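Enhancer read-out: after compound pinning and an initial kinetic agonist-mode read, an EC20 of TRH (10 nM final) was injected and fluo-8 calcium signal (Ex 480/Em 530) followed at 1 s/cycle for 100 cycles in TRHR-expressing cells.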
D1 agonist: agonists of human D1 dopamine receptor; P21728; HEK293 T-REx D1 cells, calcium flux, agonist mode; activation, % at 2 µM; hit rate 1% among 360,000
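Agonism was scored from calcium flux recorded over 180 s (1 read/s) after pintool compound addition, following a 10-cycle baseline. Cells were inducible force-coupled HEK293 TREx D1, plated overnight at 30 C and loaded with no-wash calcium dye.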
TRHR agonist: activates the human TRH receptor; activation, % at 2 µM; hit rate 0.18% among 360,000; P34981; TRHR cells, calcium flux fluo-8, FDSS agonist mode
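TRHR-expressing cells loaded with fluo-8 calcium dye; 23 nL library compound pin-transferred, kinetic FDSS fluorescence (Ex 480/Em 530) recorded about 180 s for agonist-induced calcium release, before a 10 nM TRH EC20 addition for potentiator mode.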
Each line names hits and unclear results; the compound was inactive in the other large screens. Sampled rows, rich in hits. Any-hit rate of the full collection: about 4.6%. Cut-off read from the data, not from the text of the source, unless noted: active = activation above about 30%; inactive = the rest.

O=C(Cc1ccc(Cl)cc1Cl)NCc1cccnc1	D1 antag -41
O=[N+]([O-])c1ccc(Oc2ccc(S(=O)(=O)Nc3ccccc3)cc2)cc1	D1 agonist 55
CCCCOc1ccc(C(=O)Nc2cc(C)c(OCC(=O)N3CCOCC3)c(C)c2)cc1	D1 antag -40
CC1=CC(C)(C)N2C(=O)C(=Nc3ccc(O)cc3)c3cccc1c32	D1 antag -36
CC(CCN1CCN(c2ccccn2)CC1)c1ccccc1 (stereo not given)	none
CCOc1ccc(C(=O)CCC(=O)N(CC)CC(=O)NCc2cccs2)cc1	none
CCc1cccc(C)c1NC(=O)COCc1cc(-c2ccc3c(c2)OCO3)on1	none
O=C(NC1(C(F)(F)F)N=C(c2ccccc2)N(Cc2ccccc2)C1=O)c1ccc(F)cc1 (stereo not given)	none
Cc1nn(CC(=O)NC2CCCCC2)c(=O)c2cc3cc(F)ccc3n12	none
Cc1cc2oc(C(=O)Nc3ccc(S(=O)(=O)Nc4ncccn4)cc3)cc(=O)c2cc1C	none
Oc1ccc(-c2cc(-c3ccc(O)cc3)nc(-c3ccccc3)n2)cc1	D1 antag -39.7
CCOc1ccc(-c2c(C(=O)N/N=C/c3cccs3)nnn2-c2nonc2N)cc1	none
O=C(NCc1ccc(F)cc1)C1CCCN(S(=O)(=O)c2ccc(Br)s2)C1 (stereo not given)	none
N#Cc1ccc(Oc2ccc(S(=O)(=O)N3CCOCC3)cn2)cc1	none
CCCCCOC(=O)CSc1nc2sc3c(c2c(=O)n1Cc1ccccc1)CC(C)(CC)OC3 (stereo not given)	none
Cc1cc(-c2ccccc2)nc(SC(C(=O)O)c2ccccc2)n1 (stereo not given)	none
COc1ccc(CNC(=S)Nc2ccccc2)cc1Cl	none
Cc1ccc(NC(=O)Nc2ccccc2CC[N+](=O)[O-])cc1	D1 antag -32
OCc1ccccc1OCCCOc1cccc2cccnc12	D1 antag -31
N/C(=N\OC(=O)c1ccncc1)c1cccc([N+](=O)[O-])c1	TRHR enhancer 32
O=C(/C=C/c1ccco1)Nc1cccc(C(=O)Nc2ccccc2C(=O)O)c1	none
CCCOc1ccc(OC(=O)c2ccc(Br)o2)cc1	D1 antag -43, D1 agonist 94
CCOC(=O)CC(NC(=O)Cn1nnc(-c2ccc(C(F)(F)F)cc2)n1)c1ccc(C)cc1 (stereo not given)	none
COc1ccc(N2CCN(C(=O)C3(S(=O)(=O)c4ccc(C)cc4)CC3)CC2)cc1	D1 antag -58
Cc1ccc(C(C)NC(=S)NCc2ccc(F)cc2)cc1C (stereo not given)	D1 antag -31
CCOc1ccc(N(C)S(=O)(=O)c2c(C(=O)N3CCC(C)CC3)c(C)n(C)c2C)cc1	none
O=C(Nc1ccccc1C(F)(F)F)N1CCOc2ccc(Cl)cc21	D1 antag -35
CCOc1cc(C2NC(=O)c3c(sc4c3CCN(C)C4)N2)ccc1OC(=O)c1ccccc1Cl (stereo not given)	D1 agonist 35
COC(=O)c1ccccc1Oc1cnc2ccccc2n1	none
CCOC(=O)CSc1nnc(CNC(=O)c2ccc(S(=O)(=O)N3CCCC3)cc2)n1C	D1 agonist 53.6
COc1cccc(C(=O)Nc2nnc(S(=O)(=O)N3CCCc4ccccc43)s2)c1	none
CCOC(=O)c1cc2c(=O)n3ccccc3nc2n(CCCOC)c1=NC(=O)c1cc2ccccc2o1	none
Cc1nc(N)nc(N)c1/C=C/C(C)(C)c1ccc(Cl)cc1	D1 agonist 38
CC(C)n1cc(CN2CCC(C(=O)Nc3ccc(Oc4ccccc4F)cc3)CC2)cn1	D1 antag -62, D1 agonist 105
COc1ccc(Nc2nc3c(S(=O)(=O)c4ccc(Br)cc4)nnn3c3ccsc23)c(OC)c1	none
COc1cccc(CNC(=O)C2CCC(CNS(=O)(=O)c3ccc(Br)s3)CC2)c1 (stereo not given)	none
Cc1ccc(CCNC(=O)c2cc3n(n2)CCCN(Cc2ccc(C)cc2)C3=O)cc1	none
Cc1ccc(C(c2nnnn2C2CCCCC2)N2CCc3ccccc32)cc1 (stereo not given)	D1 antag -34
CCOc1ccc2[nH]c(=O)c(CN(CCN3CCOCC3)Cc3nnnn3C(C)(C)CC)cc2c1	TRHR enhancer 30
CCOC(=O)N1CCN(C(=O)COC(=O)Cc2ccc(OC)cc2)CC1	TRHR enhancer 34
COC(=O)CSC1=NS(=O)(=O)c2ccccc21	TRHR enhancer 39
Cc1cnccc1NC(=O)c1cccs1	D1 antag -41

Assay outcomes (PubChem)
